Screening data as filed in PubChem.
HT1080 IDH1KD tx: qHTS for induction of synthetic lethality in tumor cells producing 2HG: qHTS for the HT-1080-IDH1KD cell line. AID 686971, 2013. Potency, µM (series often up to 46.1 µM), without a hit: at the top dose activity, negative = toxicity, most hits filed as cytotoxic. hit rate 2% among 360,000. HT-1080 IDH1 knockdown viability, ATP luminescence, 48 h;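 note: potency is the fitted concentration of half-maximal effect; 0% = DMSO wells and -100% = cell-free medium wells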
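Assay cells: HT-1080 with IDH1 knockdown, 750 per well, RPMI/5% FBS. Exposure: 48 h at 37 °C following 2 h pre-incubation. Read: CellTiter-Glo luminescence; fitted concentration-response, curve class assigned.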
DT40 TDP1 CPT: qHTS for Inhibitors of human tyrosyl-DNA phosphodiesterase 1 (TDP1): qHTS in cells in presence of CPT | chicken DT40 Tdp1-/-;hTDP1 cells + 20 nM CPT, ATP luminescence, 48 h | Potency, µM (series often up to 46.2 µM), for inactives: at the highest dose activity change, negative = growth inhibition, most hits filed as inhibitors | hit rate 12% among 420,000 | AID 686979, 2013; note: potency is the fitted concentration of half-maximal effect; nearly all actives have a fitted effect of over 55% in size
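Cell growth measured by CellTiter-Glo luminescence after a minimum 48 h, 37 C compound exposure with 20 nM CPT in Tdp1-knockout DT40 cells stably expressing hTDP1, seeded 400/well; qHTS titration format.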
ALOX12 inh: Primary qHTS assay for inhibitors of human arachidonate 12S-lipoxygenase (ALOX12): Round 2; Polyunsaturated fatty acid lipoxygenase ALOX12 (Homo sapiens), P18054; purified 12hLO, xylenol orange hydroperoxide absorbance; Potency, µM (series often up to 108 µM), for inactives: top-dose activity change, negative = inhibition, usual class: inhibitors; hit rate 1.1% among 580,000; AID 1671190, 2021; note: potency is the fitted concentration of half-maximal effect
Target sequence (P18054 whole entry, looked up): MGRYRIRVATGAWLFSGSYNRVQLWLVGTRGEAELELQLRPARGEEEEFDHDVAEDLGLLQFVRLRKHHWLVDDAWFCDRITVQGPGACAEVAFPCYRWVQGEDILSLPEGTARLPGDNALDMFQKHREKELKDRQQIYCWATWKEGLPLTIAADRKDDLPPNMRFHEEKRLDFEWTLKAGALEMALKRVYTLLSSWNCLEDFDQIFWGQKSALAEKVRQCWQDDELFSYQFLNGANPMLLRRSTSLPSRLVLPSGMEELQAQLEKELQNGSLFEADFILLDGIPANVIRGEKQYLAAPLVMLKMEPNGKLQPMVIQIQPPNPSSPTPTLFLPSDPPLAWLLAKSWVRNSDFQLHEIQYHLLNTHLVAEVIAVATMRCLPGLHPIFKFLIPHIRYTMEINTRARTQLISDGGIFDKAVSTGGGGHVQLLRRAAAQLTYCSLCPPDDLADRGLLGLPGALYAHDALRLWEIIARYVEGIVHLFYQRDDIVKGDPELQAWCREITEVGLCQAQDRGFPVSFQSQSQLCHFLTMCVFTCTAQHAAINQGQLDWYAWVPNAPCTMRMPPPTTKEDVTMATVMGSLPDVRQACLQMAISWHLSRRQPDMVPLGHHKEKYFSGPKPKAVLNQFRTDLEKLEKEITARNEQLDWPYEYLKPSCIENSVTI
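Purified human 12hLO (150 nM final) in 25 mM Hepes, 0.01% Triton X-100, pH 7.0 was preincubated 15 min at room temperature with compound. Then 40 uM arachidonic acid was added, 30 min. Hydroperoxide was read by Fe-XO absorbance ratio 573/405 nm.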
IL1B secr inh: qHTS for Inhibitors of Inflammasome Signaling: IL-1-beta AlphaLISA Primary Screen; hit rate 4.7% among 360,000; THP-1 LPS/ATP IL-1B secretion, AlphaLISA, 16 h; stronger effect = lower value; activity change, % at 57.5 µM; in the data active = activity change below about -50%; inconclusive = mostly about -30% to -49%
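THP-1 cells pretreated 1 hr with compounds (up to 57.5 uM final), then stimulated with LPS (250 ng/mL final) plus ATP (1.25 mM final); secreted IL-1B measured by AlphaLISA after 16 hr, decreased signal indicating inhibition.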
DT40 TDP1 no CPT: qHTS for Inhibitors of human tyrosyl-DNA phosphodiesterase 1 (TDP1): qHTS in cells in absence of CPT | DT40 Tdp1-/- hTDP1 cells, no CPT, ATP luminescence, 48 h | Potency, µM (top dose mostly 46.2 µM), inactives show at the top dose activity change, negative = growth inhibition, actives largely listed as inhibitors | hit rate 15% among 420,000 | AID 686978, 2013; note: potency is the fitted concentration of half-maximal effect; nearly all actives have a fitted effect of over 55% in size
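Chicken DT40 Tdp1-/- cells stably complemented with human TDP1 were seeded at 400 cells/well with DMSO in place of 20 nM camptothecin. After compound pinning, cells grew at least 48 hr at 37 °C; viability read by CellTiter-Glo luminescence.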
HT1080-NT tox: qHTS for induction of synthetic lethality in tumor cells producing 2HG: qHTS for the HT-1080-NT fibrosarcoma cell line. HT-1080-NT fibrosarcoma viability, CellTiter-Glo ATP luminescence, 48 h. Potency, µM (top dose mostly 46.1 µM), for inactives: at the highest dose activity, negative = less viability, usual class: cytotoxic. hit rate 1.6% among 360,000;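 note: NT is the 2HG producing partner of a matched IDH1 knockdown line; potency is the fitted concentration of half-maximal effect; 0% = DMSO-treated cells and -100% = media-only wells without cells; nearly all actives have a fitted effect of over 55% in size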
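HT-1080-NT; 750 cells/well; 5% FBS RPMI; 48 h compound, 37 degrees C; CellTiter-Glo luminescence; curve fitting and curve-class assignment.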
Active calls of the source: *; ? = inconclusive; nt = no result shown; [ ] = another dose, or the depositor's remark. Shown is part of a subset that was picked to be rich in hits. Unless noted, calls come from the whole dose curve; as a rule, active = well fitted curve in the direction sought with a large enough effect; inconclusive = small, poorly fitted or top-dose-only effect, or another doubt; inactive = no such curve, though single readings can be large; an effect the other way counts as inactive or inconclusive. Unless noted, % is set by controls: 0 for no effect and ±100 for the full control effect.

SMILES	HT1080 IDH1KD tx	DT40 TDP1 CPT	ALOX12 inh	IL1B secr inh	DT40 TDP1 no CPT	HT1080-NT tox
C=CCNC(=S)NNC(=O)Cc1ccccc1	nt	nt	26.6%	nt	nt	nt
COc1ccccc1OCC(=O)NCC1CCCN(C(=O)c2ccccc2SC)C1 (stereo not given)	8.1%	?	-5.2%	14.2	14.6µM*	10.4%
COc1cccc(C2=NS(=O)(=O)N(C)C(C(=O)Nc3ccn(Cc4ccc(C)cc4)n3)=C2)c1	nt	nt	8.0%	nt	nt	nt
COc1ccccc1-c1noc(-c2cc(OC)c(OC)c(OC)c2)n1	-8.4%	?	0.0%	-22.2	23.1µM*	-16.0%
COc1ccccc1C1CCN(C(=O)c2cnn(-c3ccccc3)c2C)CC1	-7.1%	20.6µM*	?	-6.8	14.6µM*	-0.6%
Cc1cccn2c(=O)c(/C=C(\C#N)c3nc4ccccc4n3C)c(Oc3ccc(Cl)cc3)nc12	nt	?	-22.9%	nt	8.2µM*	nt
Cc1ccc(Cc2c(-c3ccc(F)cc3)nc3c(C)cc(Br)cn23)cc1	?	20.6µM*	nt	54.6	16.4µM*	?
COc1ccc2sc(-c3ccc(N(C)C)cc3)c(C#CCCO)c2c1	?	?	-4.5%	-9.1	16.4µM*	16.4µM*
Cc1cccc(NC(=O)c2oc3ccc(S(=O)(=O)N4CCOCC4)cc3c2C)c1C	?	?	8.9%	-6.3	23.1µM*	-2.0%[9.24 µM]
COc1ccc(CNS(=O)(=O)c2cc(C(=O)Nc3cc(Cl)cc(Cl)c3)ccc2F)cc1	nt	?	-29.0%	nt	?	nt
COc1ccc(N(C(=O)c2snc(C(N)=O)c2N)C(C(=O)NC2CCCC2)c2ccc(F)cc2)c(OC)c1 (stereo not given)	-29.0%	-28.0%	-1.8%	7.6	?	-24.2%
Cc1cccc(-c2c3c(=O)n(C)c(=O)n(C)c3cn2C2CCCCC2)c1	-1.1%	?	0.0%	-0.9	16.4µM*	-12.4%
Cc1cc(NCc2ccccn2)n2nc(C(F)(F)F)c(-c3ccc(Cl)cc3)c2n1	nt	nt	18.8%	nt	nt	nt
CC(C)(C)NC(=O)CN1C(=O)NC2(CCCCC2)C1=O	nt	nt	8.5%	nt	nt	nt
CCCCn1c(=O)[nH]c(=O)c2c1nc(CCC(=O)Nc1cccc(C)c1C)n2CC(C)C	nt	nt	3.3%	nt	nt	nt
COc1ccccc1C1CC(=O)Nc2cc(C)c(C)cc21 (stereo not given)	6.51µM*	6.51µM*	-11.8%	40.3	8.2µM*	?
CCC(C)(C)C1CCc2[nH]nc(C(=O)NC(C)C)c2C1 (stereo not given)	3.1%	?	-0.2%	-18.1	20.6µM*	6.1%
CC(C)Oc1ccc(Nc2cc3c(cn2)cc(-c2cccnc2)n3C)cc1	nt	nt	-38.0%	nt	nt	nt
COc1cccc(-c2sc3ccc(OC)cc3c2C#CCC(C)O)c1 (stereo not given)	-7.4%	?	?	-2.1	?	-4.9%
COc1ccccc1CC(=O)N1CCCc2ncc(C(=O)Nc3nc(C)cs3)cc21	nt	nt	49.4%[176 µM]	nt	nt	nt
CN(C)C(=O)CCc1ccc2c3c([nH]c2c1)[C@]1(C)[C@@H](C(=O)N2CCCCC2)C[C@H](CC(=O)NCCN2CCOCC2)C(=O)N1CC3	13.2%	3.0%	4.0%	23.6	5.5%	-4.5%
CCN(CC)CCNC(=O)C1CCCN(Cc2ccncc2)CCC(=O)NCC1 (stereo not given)	nt	nt	86.2%	nt	nt	nt
O=C(CCl)Nc1cc(-c2ccccc2)nn1-c1ccccc1	1.58µM*	5.17µM*	?	-105.2*	3.26µM*	5.01µM*
COc1ccc(N(CC(=O)NCCSc2ccccn2)S(=O)(=O)c2ccccc2)cc1Cl	-12.4%	16.4µM*	278.4%	-7.1	?	-3.2%
Cc1ccc(NC(=O)N2CCc3c(C(=O)NC(C)c4cccnc4)cccc32)cc1 (stereo not given)	nt	nt	67.8%	nt	nt	nt
SMILES	HT1080 IDH1KD tx	DT40 TDP1 CPT	ALOX12 inh	IL1B secr inh	DT40 TDP1 no CPT	HT1080-NT tox
COC(=O)c1cc(NC(=O)c2ccccc2)c(=O)oc1/C=C/Nc1ccc(Oc2ccccc2)cc1	1.5%	-24.6%	0.6%	17.8	23.1µM*	7.0%
Cc1nn(C)c(C)c1CCNC(=O)CCC[C@H]1NC[C@@H]2C[C@H]1CN(Cc1ccccc1)C2	nt	nt	27.8%	nt	nt	nt
COc1ccc(C(=O)NCCCNC(=O)c2cccnc2)cc1OC	-4.9%	3.8%	-10.4%	8.9	15.1%	0.0%
COc1ccc(NC(=O)c2ccc3c(c2)OCCN(Cc2ncccn2)C3)cc1F	nt	nt	9.6%[176 µM]	nt	nt	nt
CN(C)c1ccc(CN(Cc2ccco2)C(=O)c2ccc(C(C)(C)C)cc2)cc1	nt	16.4µM*	-18.5%	nt	20.6µM*	nt
CC(=O)NNC(=S)Nc1ccc(Cl)cc1	nt	nt	15.1%	nt	nt	nt
CO[C@@]1(C)C[C@@H](O)C12CCN(C(=O)CSc1ccccc1C)CC2	nt	nt	-28.2%	nt	nt	nt
Cc1cc(C(=O)O)cc(Br)c1N	12.2%	15.0%	2.9%	12.9	4.9%	2.7%
COc1ccccc1C(=O)NC(CCSC)C(=O)NNC(=O)c1ccccc1O (stereo not given)	?	?	?	71.7	29.1µM*	-26.5%
COc1ccccc1NC(=O)C1=C(C)Nc2c(C(=O)Nc3ccccc3)cnn2C1c1ccccc1F (stereo not given)	nt	nt	-17.8%	nt	nt	nt
CCOC(=O)CN1CCN(c2nc3c(c(=O)[nH]c(=O)n3C)n2CC)CC1	nt	nt	26.0%	nt	nt	nt
C=C(C(=O)c1ccccc1)C(C)C(=C)C(=O)c1ccccc1	5.8µM*	5.8µM*	-1.6%	-102.5*	5.8µM*	8.2µM*
COc1cc(OC)cc(-c2c(-c3cccs3)c3cc(-c4ccc5[nH]ccc5c4)ccc3n2C)c1	-1.0%	?	8.1%	-8.7	?	-0.8%
C/C(=N\NC(=S)NC1CCCCC1)c1ccc(OC(F)F)cc1OC(F)F	?	25.9µM*	28.2µM*	?	25.9µM*	?
COc1ccc(-c2noc(C3CCCN(C(=O)Nc4ccccc4F)C3)n2)cc1 (stereo not given)	-6.7%	?	1.8%	0.7	23.1µM*	-15.0%
O=C(Nc1ccc(OC(F)(F)F)cc1)C1CCCN1S(=O)(=O)c1cccc2nsnc12 (stereo not given)	nt	nt	-4.7%	nt	nt	nt
Cc1ccc2[nH]c(CN3CCCC4(CC3)CN(C)C(=O)O4)cc(=O)c2c1 (stereo not given)	nt	nt	30.5%	nt	nt	nt
